Data on eight compounds can be found in PubChem BioAssay.

A number with no mark means an inactive call. Calls of active or inactive are those of the source.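 The calls were made as follows, unless noted: active = mean inhibition above 46.68%, the untreated control wells mean plus 3 SD; inactive = the rest.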

Usually inhibition stands for the drop in the measured response relative to a control, in per cent.

Experiment [1] has as its target Nuclear receptor coactivator 1 (Homo sapiens) (UniProt Q15788). The experiment is described as follows: SRC1 coactivator transcriptional activity inhibitors, confirmation, cell-based, luminescence, quadruplicate (AID 588820).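 Also: 0% = DMSO wells and 100% = gossypol 36 µM treated wells.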 Conditions: HEK293 GAL4-SRC1 luciferase reporter, at 3.6 µM, hits give high values. In general terms: A reporter such as luciferase makes a cellular process visible.

Experiment [2] can be described thus: VP16 transactivation inhibitors, counter-screen for SRC1 inhibitor project, cell-based, luminescence, high throughput (AID 588824; in the data active = inhibition above about 25%). The conditions noted are these: cell-based VP16 transactivation luciferase luminescence; at 3.6 µM; hits give high values. In general terms: The purpose of a counterscreen is to sort out artefacts and off-target activity.

Sequence of Nuclear receptor coactivator 1 (Homo sapiens) (Q15788 whole entry, looked up, the tested form may be a part): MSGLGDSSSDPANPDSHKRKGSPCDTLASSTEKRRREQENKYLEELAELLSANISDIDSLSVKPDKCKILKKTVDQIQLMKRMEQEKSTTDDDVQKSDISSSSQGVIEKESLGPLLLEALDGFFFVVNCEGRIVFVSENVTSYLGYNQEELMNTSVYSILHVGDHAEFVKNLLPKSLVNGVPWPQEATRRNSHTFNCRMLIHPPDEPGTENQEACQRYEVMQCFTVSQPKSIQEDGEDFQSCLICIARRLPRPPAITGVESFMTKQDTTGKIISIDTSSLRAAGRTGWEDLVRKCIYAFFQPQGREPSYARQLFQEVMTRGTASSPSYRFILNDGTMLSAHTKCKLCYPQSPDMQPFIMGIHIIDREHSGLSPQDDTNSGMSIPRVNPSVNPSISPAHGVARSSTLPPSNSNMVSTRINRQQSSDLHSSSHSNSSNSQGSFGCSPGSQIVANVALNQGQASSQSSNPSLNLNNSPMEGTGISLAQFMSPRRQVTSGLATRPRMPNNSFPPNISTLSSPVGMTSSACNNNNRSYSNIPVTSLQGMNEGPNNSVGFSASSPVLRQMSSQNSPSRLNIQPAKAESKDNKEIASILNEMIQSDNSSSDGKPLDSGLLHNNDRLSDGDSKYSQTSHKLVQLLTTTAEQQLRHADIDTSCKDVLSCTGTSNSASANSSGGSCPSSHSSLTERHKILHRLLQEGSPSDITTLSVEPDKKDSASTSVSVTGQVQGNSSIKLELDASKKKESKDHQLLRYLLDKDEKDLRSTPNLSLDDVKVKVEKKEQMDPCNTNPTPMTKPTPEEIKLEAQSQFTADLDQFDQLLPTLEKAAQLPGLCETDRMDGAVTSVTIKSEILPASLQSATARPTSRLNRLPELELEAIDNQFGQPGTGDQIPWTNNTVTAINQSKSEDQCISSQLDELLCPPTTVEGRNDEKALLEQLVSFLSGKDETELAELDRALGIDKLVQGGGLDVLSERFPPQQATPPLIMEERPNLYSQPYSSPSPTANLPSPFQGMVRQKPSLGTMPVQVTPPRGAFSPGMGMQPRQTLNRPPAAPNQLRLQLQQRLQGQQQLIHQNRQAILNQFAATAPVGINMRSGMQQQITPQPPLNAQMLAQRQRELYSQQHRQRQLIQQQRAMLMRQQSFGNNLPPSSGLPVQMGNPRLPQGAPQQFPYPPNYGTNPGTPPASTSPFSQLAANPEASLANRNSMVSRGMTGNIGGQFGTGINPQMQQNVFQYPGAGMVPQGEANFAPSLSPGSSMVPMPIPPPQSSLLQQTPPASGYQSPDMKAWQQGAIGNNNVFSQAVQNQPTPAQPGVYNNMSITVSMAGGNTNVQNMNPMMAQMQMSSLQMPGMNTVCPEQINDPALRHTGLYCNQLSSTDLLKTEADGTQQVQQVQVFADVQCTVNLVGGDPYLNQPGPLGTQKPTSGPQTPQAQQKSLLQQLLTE

For the compound `CCCc1cc(=O)oc2c(C)c(O[C@@H]3O[C@H](CO)[C@@H](O)[C@H](O)[C@H]3O)ccc12`, the inhibition in experiment [1] is -6.26%; in experiment [2], -0.67%.
In the same order, the values of `COc1ccccc1C1NC(=O)NC(C)=C1C(=O)OC1CCCC(C)C1` (stereo unspecified) are 6.58% and -1.62%.
For `COc1ccc(CN2CCN(C(=O)CCC(=O)Nc3nnc(C(F)(F)F)s3)CC2)cc1F`, the inhibition in experiment [1] was -1.74%; in experiment [2], -4.2%.
For the compound `O=C(COC(=O)C1CCN(c2ccc(C(F)(F)F)cn2)CC1)NCc1cccc(Cl)c1`, the inhibition in experiment [1] is 1.02%; in experiment [2] it was -3.36%.
For the compound `CN(C)c1ccncc1C(=O)Nc1ccc(F)cc1F`, the inhibition was -3.76% in experiment [1] and -9.03% in experiment [2].
For the compound `CCCCCCn1c(NCC)nc2c1c(=O)n(C)c(=O)n2C`, the inhibition is -1.77% in experiment [1] and 35.5% (active) in experiment [2].
In the same order, the values of `O=C1CSc2ccc(S(=O)(=O)NCc3ccccc3)cc2N1` are -4.74% and -9.61%.
As for `COc1ccc(CNC(=O)c2cccc(S(=O)(=O)N3CCCCC3)c2)cc1OC`, the inhibition in experiment [1] is -20.1%; in experiment [2] it was 30.6% (active).
